Screening results deposited in PubChem by National Center for Advancing Translational Sciences (NCATS).
TSHR antagonist – blocks TSH signaling through the human TSH receptor; P16473; TSHR-expressing cells, TSH-stimulated cAMP HTRF, 2 h; active compounds read low; activity change, negative = inhibition, % at 11.5 µM; 0.2% of 330,000 active;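 active = activity change below a set negative limit, meaning inhibition stronger than a set level, cut at about -70% in these data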; note: % is set by controls: 0 for no effect and ±100 for the full control effect
Target sequence (P16473 whole entry, looked up): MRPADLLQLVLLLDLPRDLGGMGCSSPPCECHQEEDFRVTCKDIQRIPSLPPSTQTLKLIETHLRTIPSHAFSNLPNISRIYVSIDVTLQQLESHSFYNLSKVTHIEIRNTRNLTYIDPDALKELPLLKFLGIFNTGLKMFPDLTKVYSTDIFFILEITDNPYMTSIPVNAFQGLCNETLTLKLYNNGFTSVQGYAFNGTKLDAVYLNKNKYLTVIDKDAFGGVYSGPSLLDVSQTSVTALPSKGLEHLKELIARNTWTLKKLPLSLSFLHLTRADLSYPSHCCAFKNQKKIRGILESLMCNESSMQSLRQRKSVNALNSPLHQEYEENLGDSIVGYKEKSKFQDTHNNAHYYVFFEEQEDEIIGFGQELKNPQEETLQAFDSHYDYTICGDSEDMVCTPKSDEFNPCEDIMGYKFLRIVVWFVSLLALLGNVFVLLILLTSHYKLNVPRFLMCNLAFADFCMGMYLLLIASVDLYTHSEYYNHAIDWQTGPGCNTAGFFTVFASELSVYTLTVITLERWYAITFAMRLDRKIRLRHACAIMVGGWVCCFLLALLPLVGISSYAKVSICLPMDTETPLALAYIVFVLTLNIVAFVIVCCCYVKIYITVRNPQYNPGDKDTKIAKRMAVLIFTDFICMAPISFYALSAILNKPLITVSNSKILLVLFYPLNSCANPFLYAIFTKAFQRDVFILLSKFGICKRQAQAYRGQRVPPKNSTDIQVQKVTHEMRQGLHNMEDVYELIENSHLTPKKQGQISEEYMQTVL
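Cell-based HTRF cAMP assay; TSHR cells + compound, TSH EC80 (4nM final), 2 h, 37 deg C. Lysis with anti-cAMP cryptate and cAMP-d2, 30 min RT, read 665/620 nm.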
D3 antag – D3 dopamine receptor (human) antagonism; max response, negative = inhibition, %; 2.5% of 360,000 active; D3R cells, DiscoveRx beta-arrestin luminescence, antagonist mode; active compounds read low; P35462; in the data active = max response below about -50%; note: % is set by controls: 0 for no effect and ±100 for the full control effect
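Cells expressing the human receptor were seeded at 1500 cells/well, incubated overnight at 37 degrees C in 5% CO2, then exposed to library compounds with dopamine controls for 90 minutes at 37 degrees C before luminescent detection.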
B2AR arrestin – agonists driving beta-arrestin recruitment to human beta2-adrenergic receptor; beta-arrestin recruitment to beta2AR, cell-based reporter; 0.02% of 330,000 active; Potency, µM (highest dose often 46.1 µM), without a hit: at the top dose activation, hits mostly activators; AID 492947; P07550; active = well fitted activation curve with a large enough effect;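 note: potency is the fitted concentration of half-maximal effect; 0% = DMSO controls and full agonism = EC100 isoproterenol or metaproterenol; nearly all actives have a fitted effect of over 65% in size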
DRD3 agonist – activates the human D3 dopamine receptor. P35462. D3R DiscoveRx beta-arrestin cells, luminescence, 90 min. max activation, %. 0.58% of 410,000 active; in the data active = max activation above about 30%; note: 0% is about no effect
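Agonist-mode cell screen: cells plated at 1500/well and incubated overnight at 37 °C, then exposed to library compounds for 90 min at 37 °C. Detection reagent was added for 30–60 min at room temperature, and luminescence was read.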
An asterisk follows results filed as active; ? = inconclusive; . = no result shown. An excerpt weighted towards active compounds, which were near 2.9% of everything screened.

SMILES | TSHR antagonist | D3 antag | B2AR arrestin | DRD3 agonist
COc1ccc(C2=NS(=O)(=O)N(C)C(C(=O)Nc3ccc4c(c3)OCO4)=C2)cc1 | -19 | -103* | 0% | -10
CC(C)(C)SCCNC(=O)c1ccc(CN2CCc3ccccc3C2)cc1 | -10 | -74* | 1% | -39
COc1ccc(-n2nc(C(=O)N3CCN(c4cccc(C)c4)C(C)C3)c3c4ccccc4n(C)c3c2=O)cc1Cl (stereo not given) | . | . | . | -17
O=C1C(Nc2ccc(O)cc2)=C/C(=N/S(=O)(=O)c2cccs2)c2ccccc21 | ? | -85* | 0% | -31
CCCc1cc(C(=O)Nc2ccc(F)c(Cl)c2)no1 | -35 | -51* | 0% | -19
Cc1ccc(-n2c(Cc3cccn3C)nnc2SCC(=O)N2CCN(c3ccccc3)CC2)cc1 | 0 | -79* | 0% | -7
Cc1oc2cc3oc(=O)c(CCC(=O)NCCN4CCOCC4)c(C)c3cc2c1C | -10 | 9 | -1% | 41*
C=C1C(=O)CC2=C1[C@](Cc1ccc(F)cc1)(C(=O)OC)N(C(=O)c1ccccc1)C2 | . | 16 | . | -5
CN1C(=O)CC(C(=O)Nc2ccc(C(=O)O)cc2)SC1=Nc1ccc(Cl)cc1 (stereo not given) | . | . | . | 8
CN1CCN(c2nc(-c3ccccc3)cc(C(F)(F)F)n2)CC1 | -15 | -70* | 0% | -4
O=C(C[n+]1ccccc1)N/N=C/c1ccccc1F | -2 | 1 | 0% | 5
O=C(CCCC(=O)Nc1cccc(Br)c1)N/N=C/c1cc([N+](=O)[O-])ccc1O | 2 | ? | -1% | -21
Cc1ccc(C)c(S(=O)(=O)Nc2ccc(S(=O)(=O)Nc3onc(C)c3C)cc2)c1 | 1 | -52* | 0% | 1
COc1ccc(C(=O)CCN2CCc3cc(OC)c(OC)cc3C2)cc1 | -11 | -59* | 0% | -19
CCCCN1C(=O)C(CC(=O)NCCCCc2ccccc2)CC(C(=O)N2CCCCCC2)=C1C (stereo not given) | . | -52* | . | -11
CC(=O)Nc1ccc(OC(=O)c2ccccc2OC(C)=O)cc1 | . | . | . | -5
O=C(CSc1nn(-c2ccccc2)c(=S)s1)NC1CCS(=O)(=O)C1 (stereo not given) | -6 | -2 | 0% | 0
CCOC(=O)c1c(Nc2ccc(OCC)cc2)nnc(-c2ccccc2)c1-c1ccccc1 | . | . | . | 16
c1ccc(CN2CCC(CNc3ncnc4ccccc34)C2)cc1 (stereo not given) | . | -64* | . | -16
C=CCNc1nc(-c2sc(NC(=O)C(C)(C)C)nc2C)c(-n2cc(-c3ccccc3)nn2)s1 | . | 98 | . | 24
C/C(=C\c1ccc(N)cc1)c1nc2ccccc2[nH]1 | -1 | -19 | 0% | 0
COC(=O)c1ccc(Cl)cc1NC(=O)N(C)CCc1c(C)nn(C)c1C | . | . | . | -1
COc1ccccc1C(=O)C1CCCN(Cc2ccc3c(c2)OCCO3)C1 (stereo not given) | 0 | -50* | 0% | -38
O=C/C(=C\Nc1ccc(Cl)cn1)c1nc2cc(Cl)ccc2o1 | . | -5 | . | 0
CCOC(=O)c1c(S(=O)(=O)N2CCC(C(=O)Nc3ccccc3OC)CC2)c(C)n(CC)c1C | . | . | . | -2
SMILES | TSHR antagonist | D3 antag | B2AR arrestin | DRD3 agonist
Cc1ccc(S(=O)(=O)c2nc(S(=O)(=O)c3ccc(C)cc3)c(N3CCN(CCO)CC3)s2)cc1 | 21 | -92* | 0% | -18
COCC1CCCN(Cc2nc(C(c3ccccc3)c3ccccc3)no2)C1 (stereo not given) | -18 | -2 | 0% | -13
O=C(CCN1CCN(c2ccccc2)CC1)Nc1ccccc1F | -11 | ? | -1% | 34*
Cc1ccccc1N=Nc1ccc(O)c2ncccc12 | 11 | -117* | -2% | -4
Cc1cc(C)c(S(=O)(=O)N2CCN(C(=O)c3ccc(-n4nc(C)c(Cl)c4C)cc3)CC2)c(C)c1 | . | -2 | . | 101*
CC(C)(C)n1nnnc1C(c1ccccc1)N1CCN(C(=O)c2ccco2)CC1 (stereo not given) | . | 0 | . | 56*
O=c1cc2oc3cc(O)c(O)cc3c(-c3ccccc3O)c-2cc1O | -6 | -13 | 0% | -1
O=C(NCCN1CCCCC1)c1ccc(Cn2c(SCc3ccccc3)nc3cccnc32)cc1 | . | . | . | -8
COc1ccc(C)cc1N(C)C(=O)c1c2c(nc3ccccc13)C(=O)N(C1CCCCC1)C2 | . | . | . | 10
COc1ccc(C(=O)C2CCCN(Cc3ccc(C#CCCO)cc3)C2)c(OC)c1 (stereo not given) | -1 | -116* | -1% | -19
CC1=NN(C(N)=S)C(=O)C1N=Nc1ccccc1O (stereo not given) | 4 | 2 | 0% | 0
COc1ccccc1N1CCN(C(=O)CCC(=O)N2CCN(c3ccc(F)cc3)CC2)CC1 | -124* | 11 | -1% | 8
O=C(NC(=S)Nc1ccc(CN2CCOCC2)cc1)c1cccc([N+](=O)[O-])c1 | 13 | 0 | 3% | -18
Cc1ccc(S(=O)(=O)Nc2nc3ccccc3nc2Nc2cccc(S(=O)(=O)N3CCCC3)c2)cc1 | -42 | 46 | 0% | 32*
CCOc1ccc(NC(=O)C(CC)n2nc(-c3ccc(C)c(C)c3)ccc2=O)cc1 (stereo not given) | . | . | . | 0
CCc1ccccc1N(CC)C(=O)c1c(C)oc2ncnc(N3CCOCC3)c12 | . | . | . | -4
N#C/C(=C\c1ccc(N2CCOCC2)o1)c1ccccc1 | -82* | -30 | 0% | -18
COc1ccc(CC2(CO)CCN(Cc3cnn(-c4ccccc4OC)c3)CC2)cc1 | 3 | -89* | -1% | -19
CCc1cc(C(=O)Nc2cnn(Cc3ccccc3C)c2)no1 | . | . | . | 1
CCOc1ccccc1OCCN1CCCC1 | -8 | 2 | -1% | -9
O=S(=O)(N/N=C/c1ccc(Cl)cc1)c1ccc(Cc2ncc(C(F)(F)F)cc2Cl)s1 | 10 | -73* | 0% | 3
O=C(c1ccc([N+](=O)[O-])cc1)N(Cc1ccccc1)c1ccccn1 | -11 | -55* | 0% | -16
CCOc1cc(N2CCOCC2)c(OCC)cc1NC(=O)c1cc(S(=O)(=O)N2CCOCC2)ccc1C | -82* | 5 | 0% | 11
CCOC(=O)N1CCC(NCCNC(=O)c2cccs2)CC1 | 1 | -77* | 0% | -8
COc1ccc2c(c1)c(=O)c(S(=O)(=O)c1ccc(F)cc1)cn2Cc1ccccc1Cl | . | . | . | -12
SMILES | TSHR antagonist | D3 antag | B2AR arrestin | DRD3 agonist
CCS(=O)(=O)NCC(c1cccnc1)N1CCN(c2ccccc2OC)CC1 (stereo not given) | -5 | -6 | 0% | 3
Cc1nn(-c2ccccc2)c(-n2cccc2)c1C(=O)NCCCN1CCN(c2ccccc2F)CC1 | . | . | . | 0
CCN(c1cccc(C)c1)S(=O)(=O)c1ccc2c(c1)CCN2C(C)=O | -4 | 8 | 0% | 1
COc1ccc(-c2oc(NC(=O)c3ccc(C)cc3)c(C#N)c2-c2ccc(OC)cc2)cc1 | -5 | 21 | 0% | -4
CC(=O)N1CCc2cc(CNC(=O)Nc3ccccc3C(F)(F)F)ccc21 | . | . | . | -16
CN(CCC(=O)Nc1ccc(Cl)cc1)Cc1ccccc1 | -3 | -97* | 0% | -23
CCC(C)Sc1cccc(-c2nc3ccccn3c2NCc2ccccc2)c1 (stereo not given) | -19 | 97 | 0% | 33*
O=C1C=C(Nc2ccc(O)cc2)C(=O)c2ccccc21 | 1 | -14 | 0% | -7
